# Test results taken from PubChem BioAssay (Tox21).
# Values joined by “and” are separate entries in the source; they are usually repeats but may differ in a detail not shown here. Identical values can stand only once. Inconclusive results are not listed. More than one record can exist for a structure, and the calls need not agree. Active and inactive are the calls of the source. Unless noted, the call rests on the fitted dose curve.
# Assay: qHTS assay to identify small molecule antagonists of the estrogen related receptor (ERR) signaling pathway from Tox21 library (AID 1224848; active means well fitted inhibition curve with a large enough effect in the repeat runs; further: nearly all actives have a fitted effect of over 50% in size; further: potency means the concentration at half of the fitted maximal effect)
# Settings: ERR reporter cell line, luciferase antagonist mode, 18 h; series mostly up to 92.4 µM
# Method in brief: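 Cells: ERR line, 2,000/well; 6 h preincubation 37 C/5% CO2. Cpd in DMSO via pin tool; 18 h, 37 C. ONE-Glo, 30 min RT, luminescence.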
# On the % scale 0 is the no-effect control and ±100 the full control effect.
row,SMILES,Potency
1,O=[N+]([O-])c1ccc(Cl)c([N+](=O)[O-])c1,24.7 µM (active) and 24.3 µM (active)
2,CC1(C)C(C(=O)OC(C#N)c2cccc(Oc3ccccc3)c2)C1(C)C (stereo not drawn),30.9 µM (active)
3,O=C1C(Cl)=C(Cl)C(=O)c2ccccc21,24.4 µM (active) and inactive
4,CC(C)(c1ccc(OCC2CO2)cc1)c1ccc(OCC2CO2)cc1 (stereo not drawn),61.9 µM (active)
5,Nc1ccc([N+](=O)[O-])cc1N,inactive
6,c1ccc2c(c1)Nc1ccccc1S2,inactive
7,CC(C)=CC1C(C(=O)OCc2cccc(Oc3ccccc3)c2)C1(C)C (stereo not drawn),inactive
8,CCC1(c2ccc(N)cc2)CCC(=O)NC1=O (stereo not drawn),inactive
9,C=CC(=O)OCC(CC)(COC(=O)C=C)COC(=O)C=C,15.8 µM (active) and 19.3 µM (active)
10,CC(C)Nc1ccc(Nc2ccccc2)cc1,15.3 µM (active) and 48.6 µM (active)
11,NC(=O)CN1CCCC1=O,inactive
12,CC(C)(c1ccccc1)c1ccc(O)c(C(C)(C)c2ccccc2)c1,42.9 µM (active) and 48.6 µM (active)
13,CCC[CH2][Sn]([Cl])([Cl])[CH2]CCC,155 nM (active) and 172 nM (active)

# Assay: qHTS assay to identify small molecule agonists of the estrogen related receptor (ERR) signaling pathway from Tox21 library (AID 1224849); further: nearly all actives have a fitted effect of over 15% in size
# Settings: ERR reporter cell line, ONE-Glo luciferase, 18 h; at 42.5 µM (top of the series)
# Method in brief: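 ERR reporter cells (NTP line) pre-incubated 6 hours at 37 C, then exposed to compounds for 18 hours at 37 C. ONE-Glo luciferase luminescence was read after 30 minutes at room temperature.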
row,SMILES,"activity change, positive = activation"
1,c1ccc2c(c1)Nc1ccccc1S2,-0.479% (inactive)
2,CC(C)=CC1C(C(=O)OCc2cccc(Oc3ccccc3)c2)C1(C)C (stereo not drawn),-0.963% (inactive)
3,CCC1(c2ccc(N)cc2)CCC(=O)NC1=O (stereo not drawn),5.08% (inactive)
4,CC(C)=CC1C(C(=O)OCN2C(=O)C3=C(CCCC3)C2=O)C1(C)C (stereo not drawn),-16.7% (inactive)
5,NC(=O)CN1CCCC1=O,2.36% (inactive)

# Same assay, conditions: ERR reporter cell line, ONE-Glo luciferase, 18 h; at 92.4 µM (top of the series)
row,SMILES,"activity change, positive = activation"
1,O=[N+]([O-])c1ccc(Cl)c([N+](=O)[O-])c1,-81.7% (inactive) and -78.5% (inactive)
2,CC1(C)C(C(=O)OC(C#N)c2cccc(Oc3ccccc3)c2)C1(C)C (stereo not drawn),-46.1% (inactive) and -24.4% (inactive)
3,O=C1C(Cl)=C(Cl)C(=O)c2ccccc21,-82.7% (inactive) and -46.9% (inactive)
4,CC(C)(c1ccc(OCC2CO2)cc1)c1ccc(OCC2CO2)cc1 (stereo not drawn),-61.1% (inactive) and -21.3% (inactive)
5,Nc1ccc([N+](=O)[O-])cc1N,-63% (inactive) and 34.6% (active)
6,c1ccc2c(c1)Nc1ccccc1S2,-21.3% (inactive)
7,CC(C)=CC1C(C(=O)OCc2cccc(Oc3ccccc3)c2)C1(C)C (stereo not drawn),-0.843% (inactive)
8,CCC1(c2ccc(N)cc2)CCC(=O)NC1=O (stereo not drawn),-19.8% (inactive)
9,C=CC(=O)OCC(CC)(COC(=O)C=C)COC(=O)C=C,-82.1% (inactive) and -76.4% (inactive)
10,O=[N+]([O-])c1ccc(Nc2ccccc2)cc1,-30.2% (inactive) and -27.4% (inactive)
11,CC(C)=CC1C(C(=O)OCN2C(=O)C3=C(CCCC3)C2=O)C1(C)C (stereo not drawn),-22.5% (inactive)
12,CC(C)Nc1ccc(Nc2ccccc2)cc1,-81.7% (inactive) and -69.9% (inactive)
13,NC(=O)CN1CCCC1=O,6.19% (inactive)
14,CC(C)(c1ccccc1)c1ccc(O)c(C(C)(C)c2ccccc2)c1,-71.4% (inactive) and -64.9% (inactive)
15,CCC[CH2][Sn]([Cl])([Cl])[CH2]CCC,-84.1% (inactive) and -80% (inactive)
